Compound activity as filed in PubChem BioAssay.
This is a sample that favours compounds with a hit; in the whole collection about 27% have one here.
CYP2C9 activ – CYP2C9 (human) activation. 96,000 compounds, 1.4% hits. activation factor at 5 µM. recombinant CYP2C9, luciferin-H conversion, luminescence; stronger effect = higher value; factor 1 = untreated enzyme, 0 = blocked. P11712. AID 1024;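 active means activation factor of 2 or more for CYP2C9 at a 5 µM dose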
CYP2C19 act – increases human CYP2C19 enzyme activity. AID 1025. 96,000 tested, under 10 active. recombinant CYP2C19, luciferin-H EGE luminescence; stronger effect = higher value; 0 = fully inhibited enzyme, 1 = untreated enzyme. activation factor at 5 µM. P33261;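 active means activation factor of at least 2 at 5 µM in the primary screen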
Target sequence (P33261 whole entry, looked up): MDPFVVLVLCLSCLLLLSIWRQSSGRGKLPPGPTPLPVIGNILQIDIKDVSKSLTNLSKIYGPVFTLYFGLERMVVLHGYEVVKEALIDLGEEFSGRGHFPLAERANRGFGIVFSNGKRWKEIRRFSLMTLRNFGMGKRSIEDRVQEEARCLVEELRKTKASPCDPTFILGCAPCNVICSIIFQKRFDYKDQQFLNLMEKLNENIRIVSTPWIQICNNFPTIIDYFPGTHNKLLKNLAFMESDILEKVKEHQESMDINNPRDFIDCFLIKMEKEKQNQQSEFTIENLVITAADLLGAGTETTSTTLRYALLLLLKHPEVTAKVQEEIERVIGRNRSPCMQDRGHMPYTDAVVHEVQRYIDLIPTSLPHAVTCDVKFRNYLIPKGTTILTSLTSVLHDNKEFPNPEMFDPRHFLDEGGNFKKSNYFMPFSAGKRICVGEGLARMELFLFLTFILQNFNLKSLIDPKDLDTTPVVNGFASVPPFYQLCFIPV
CYP2C19 inhib – blocks human cytochrome P450 2C19. inhibition, % at 5 µM. P33261. 96,000 compounds, 21% hits. CYP2C19 Supersomes, luciferin-H EGE luminescence, 30 min. AID 778;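 active means CYP2C19 inhibition above a set limit at 5 µM in the primary screen, cut at about 50% in these data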
CYP2C9 inhib – human CYP2C9 inhibition | 96,000 compounds, 20% hits | inhibition, % at 5 µM | P11712 | CYP2C9 Supersomes, luciferin-H conversion, luminescence;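 active means blocking of liver enzyme CYP2C9 beyond about 50% at 5 µM, limit read from the data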
Cav3 T inh – inhibitors of human Cav3.2 T-type calcium channel; B-score at 10 µM; 100,000 compounds, 4% hits; Cav3.2-expressing cells, Fluo-4 calcium fluorescence FDSS; stronger effect = lower value; O95180;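 active means single-dose well whose peak fluorescence ratio is a statistical outlier from its plate by either plate-standardised score or position-corrected B-score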
Hits are given with their value; n = inactive; x = not tested or not shown.

SMILES	CYP2C9 activ	CYP2C19 act	CYP2C19 inhib	CYP2C9 inhib	Cav3 T inh
COc1ccc(S(=O)(=O)Cc2ccc(C(=O)N3CCN(c4ccccc4)CC3)o2)cc1	n	n	n	66	n
O=S(=O)(c1cccc(-c2nc3ccccc3s2)c1)N1CCCC1	n	n	n	79.1	n
O=C(OCc1ccccc1)N1CCOCCOCCN(C(=O)OCc2ccccc2)CCOCCOCC1	n	n	n	83.6	n
COc1ccc(C2CC(c3cc(Br)ccc3F)n3nnnc3N2)cc1 (stereo unspecified)	n	n	n	63.8	n
CC(C)(C)c1ccc(/C([O-])=C(/C(=S)NCc2ccco2)[n+]2ccccc2)cc1	n	n	n	n	n
CC1(C)Oc2ccc3ccc(=O)oc3c2/C(=C/NC2CCCCC2)C1=O	x	x	x	x	n
COc1cccc(C2Nc3cc(Cl)c(S(N)(=O)=O)cc3S(=O)(=O)N2)c1 (stereo unspecified)	n	n	n	n	n
Cc1cc(=O)c2ccccc2s1	n	n	n	n	n
CCN(Cc1ccccc1)C(=O)COC(=O)c1n[nH]c2ccccc12	n	n	n	n	n
CCC(=O)NS(=O)(=O)c1cccnc1Nc1ccccc1Cl	n	n	n	69	x
O=C(O)/C=C/c1ccccc1Oc1ccccc1	n	n	n	n	n
CC(=O)Nc1cccc(NC(=O)c2sc3ncn(CC(=O)N4CCCCC4)c(=O)c3c2C)c1	n	n	79	80	n
c1csc(-c2nn3c(Cn4nnc5ccccc54)nnc3s2)c1	n	n	n	n	n
COc1ccc(OC)c(NC(=O)C23CCC(C)(C(=O)O2)C3(C)C)c1 (stereo unspecified)	2	n	60.7	n	n
CCCOn1nnnc1-c1ccccc1	x	x	x	x	n
COc1ccc(CCN2C(=O)c3cccc4cccc(c34)C2=O)cc1OC	n	n	n	n	x
O=C(CCCN1C(=O)c2ccccc2C1=O)N1CCCCC1	x	x	x	x	n
COCCn1c(SCC#N)nnc1-c1ccccc1O	n	n	n	n	n
CCOc1ccc(NC(=O)c2cccc(OC(=S)N3CCC(C)CC3)c2)cc1	n	n	94	74	-4.3
O=c1c2ccccc2ncn1Cc1ccco1	n	n	n	n	n
CNC(=O)CN(C1CCCCC1)S(=O)(=O)c1ccc(F)cc1	n	n	65.7	n	n
COc1ccccc1CN1CC(C(=O)NC2CCCCC2)CC1=O (stereo unspecified)	n	n	n	n	n
CCOc1ccc2[nH]c(=O)c(CN(Cc3cccnc3)C(=O)Nc3ccccc3OC)cc2c1	n	n	54	n	n
CC1=CCC2C(=O)N(c3ccc(C(=O)N4CCCCCC4)cc3)C(=O)C2C1 (stereo unspecified)	n	n	n	n	n
COCCOC(=O)c1c(C)nc(SCC(=O)Nc2ccc(C)cc2)c(C#N)c1-c1ccco1	n	n	64	92	n
SMILES	CYP2C9 activ	CYP2C19 act	CYP2C19 inhib	CYP2C9 inhib	Cav3 T inh
O=C(CCOc1ccccc1)NCC(c1ccco1)N1CCCCC1 (stereo unspecified)	n	n	66	n	n
CCCCCSc1nc2c(c(=O)[nH]c(=O)n2C)n1CCc1ccccc1	n	n	n	n	n
C=C(C)COc1ccc2oc(C)c(C(=O)OCCOC)c2c1	n	n	84	60	n
CC(C)c1ccc(NC(=O)NC2CCN(CC(=O)Nc3cccc4ccccc34)CC2)cc1	n	n	56	n	x
CCOC(=O)Cc1[nH]nc2c1C(c1cccc(OC)c1OC)C(C#N)=C(N)O2 (stereo unspecified)	n	n	n	n	n
O=C(O)c1ccc(NS(=O)(=O)c2cc(C(=O)O)ccc2Br)cc1	n	n	n	n	n
O=C(OCC#CCSc1nc2ccccc2o1)c1cc2ccccc2o1	x	x	x	x	n
CCN(CC)c1ccc(NC(=O)COc2ccc(C)cc2)cc1	n	n	66	n	n
CSc1cccc(NC(=O)C2CCN(S(=O)(=O)c3ccc(F)cc3)CC2)c1	n	n	n	n	n
O=C1N2CCCc3cccc(c32)C12Nc1ccccc1S2 (stereo unspecified)	n	n	n	n	n
CS(=O)(=O)N(Cc1ccccc1)c1ccc(C(=O)NCc2ccccc2)cc1	n	n	62.1	53.4	n
